Data reported in PubChem BioAssay (Tox21).
Results filed as inconclusive are left out. Activity calls are given as the source filed them. Unless noted, the call rests on the fitted dose curve; in most records, active means well fitted curve in the direction sought with a large enough effect in the repeat runs; inconclusive means weak or mixed curves; inactive means no such curve, though single readings can be large; an effect the other way counts as inactive or inconclusive.

Key:
[1] = qHTS RealTime-Glo MT Cell Viability Assay in HEK293 cells - 24 hour (AID 1224886); further: top concentration of the series differs between compounds; nearly all actives have a fitted effect of over 50% in size
Method in brief: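 Quantitative high-throughput screen of the Tox21 10K library in HEK293: cells and RealTime-Glo reagents plated together, compound added at 5 h, luminescence monitored through 40 h at 37 C.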

[2] = qHTS RealTime-Glo MT Cell Viability Assay in HEK293 cells - 8 hour (AID 1224887); further: top concentration of the series differs between compounds; nearly all actives have a fitted effect of over 50% in size
Method in brief: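 Luminescence, which tracks viable cell number through reduction of the prosubstrate to a NanoLuc substrate, was read over continuous 37 C culture. Cells (600/well) were premixed with reagent and rested 5 h before 23 nL of compound in DMSO was pinned.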

[3] = A CellTox Green Cytotoxicity Assay to monitor cytotoxicity in HEK293 cells - 16 hour (AID 1224888); further: nearly all actives have a fitted effect of over 35% in size
Method in brief: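 Fluorescence from a DNA-binding dye excluded by viable cells was measured repeatedly in the same HEK293 wells (600 cells/well) during continuous compound exposure at 37 C. Each assay gives one read point: 0, 8, 16, 24, 32 or 40 h.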

[4] = qHTS RealTime-Glo MT Cell Viability Assay in HepG2 cells - 0 hour (AID 1224889); further: nearly all actives have a fitted effect of over 50% in size
Method in brief: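 Compound treatment began 5 h after plating HepG2 cells (600/well) with NanoLuc luciferase and prosubstrate. Plates stayed at 37 C for 40 h; luminescence was captured at six time points, 0 h through 40 h.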

[5] = A CellTox Green Cytotoxicity Assay to monitor cytotoxicity in HepG2 cells - 8 hour (AID 1224890); further: nearly all actives have a fitted effect of over 45% in size
Method in brief: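 Real-time cytotoxicity: fluorescence of a cell-impermeant cyanine dye binding DNA of dead HepG2 cells, measured repeatedly (0–40 h) during compound exposure at 37 C. Cells seeded 600/well with reagent, dosed after 5 h.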

[6] = qHTS assay to identify small molecule antagonists of the estrogen receptor alpha (ER-alpha) signaling pathway using the BG1 cell line in the presence of 0.1 nM 17-beta-estradiol - cell viability counter screen (AID 1259241); further: nearly all actives have a fitted effect of over 40% in size
Method in brief: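 VM7Luc4E2 cells (endogenous ER-alpha, 4×ERE-luciferase), hormone-starved 5 days in charcoal-stripped FBS, were treated with compounds plus 0.1 nM 17beta-estradiol for 22 hr at 37C; viability read in same wells as CellTiter-Fluor live-cell protease fluorescence.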

[7] = qHTS assay to identify small molecule antagonists of the androgen receptor (AR) signaling pathway using the MDA cell line in the presence of 0.5 nM R1881 - cell viability counter screen (AID 1259242); further: nearly all actives have a fitted effect of over 45% in size
Method in brief: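 Live-cell protease activity was measured by CellTiter-Fluor fluorescence after 30 min. Before that, MDA-kb2 MMTV-luciferase cells had 16 hr at 37C without CO2, exposed to test compounds and 0.5 nM R1881 final.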

[8] = qHTS assay to identify small molecule HDAC inhibitors (AID 1259364); further: top concentration of the series differs between compounds; nearly all actives have a fitted effect of over 45% in size
Method in brief: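 Luminescence read after 30 min room-temperature HDAC-Glo incubation measures cellular class I/II HDAC activity. Compounds were applied for 2 hr at 37 C to HCT-116 wild-type cells seeded the day before.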

[9] = qHTS assay to identify small molecule HDAC inhibitors - cell viability counter screen (AID 1259365); further: series mostly up to about 92 µM; nearly all actives have a fitted effect of over 50% in size
Method in brief: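 Wild-type HCT-116 cells were seeded at 1,500 per well, incubated overnight at 37 C, then exposed to compounds in DMSO for 2hr. Viability was read by CellTiter-Glo luminescence after 30min at room temperature.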

[10] = qHTS assay to identify small molecule agonists of the sonic hedgehog signaling (Shh) pathway - cell viability counter screen (AID 1259366); further: nearly all actives have a fitted effect of over 50% in size
Method in brief: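 NIH/3T3-derived 3T3 Gli1-Luc cells (stable Gli1-responsive firefly luciferase reporter) were seeded, rested 4 hr at 37 C/5% CO2, then exposed to compounds in DMSO for 24 hr; viability was read by CellTiter-Fluor fluorescence in the same wells.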

[11] = qHTS assay to identify small molecule agonists of the sonic hedgehog signaling (Shh) pathway (AID 1259368; calls by dose curve; further: series mostly up to about 92 µM; nearly all actives have a fitted effect of over 15% in size)
Method in brief: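 Luminescence was read after 30 min at room temperature with luciferase reagent. Before that, 3T3Gli1-Luc cells (NIH/3T3 clone, stable Gli1-Luc reporter; 2,000/well) were exposed to compounds for 24 hr at 37C, 5% CO2, compounds being added 4 hr post-plating.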

[12] = target: Estrogen receptor beta (Homo sapiens) (UniProt Q92731); test: qHTS assay to identify small molecule agonists of the estrogen receptor beta (ER-beta) signaling pathway (AID 1259377; active means well fitted activation curve with a large enough effect in the signal ratio in the repeat runs, not every such curve was filed as active; the % refers to the signal ratio)
Method in brief: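 ER-beta-UAS-bla HEK293T (GripTite) cells carrying a UAS-driven beta-lactamase reporter, in medium with 2% charcoal-stripped FBS, were exposed to compounds for 16 hr at 37C; LiveBLAzer B/G FRET substrate was then added and fluorescence read after 2 hours at room temperature.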

[13] = target: Estrogen receptor beta (Homo sapiens) (UniProt Q92731); test: qHTS assay to identify small molecule antagonists of the estrogen receptor beta (ER-beta) signaling pathway (AID 1259378; active means well fitted inhibition curve with a large enough effect in the signal ratio in the repeat runs, not every such curve was filed as active; the % refers to the signal ratio)
Method in brief: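 ER-beta-UAS-bla HEK293T cells in 2% charcoal-stripped FBS medium treated with compound plus 1nM final 17-beta-estradiol for 16 hr at 37C. Beta-lactamase reporter read by FRET substrate fluorescence after 2 hours at room temperature.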

[14] = qHTS assay to identify small molecule agonists of the androgen receptor (AR) signaling pathway in the presence of an antagonist - cell viability counter screen (AID 1259379);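 further: MDA-kb2 human breast cancer cells carrying an MMTV luciferase reporter; series mostly up to about 92 µM; nearly all actives have a fitted effect of over 25% in size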
Method in brief: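 Cytotoxicity counter-screen run in the same wells as the nilutamide-challenged (3.0 µM final) AR agonist assay in MDA-kb2 cells. Compounds tested at 15 concentrations for 16 h, 37 °C without CO2; CellTiter-Fluor fluorescence read.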

[15] = qHTS assay to identify small molecule agonists of the estrogen receptor beta (ER-beta) signaling pathway - cell viability counter screen (AID 1259380); further: nearly all actives have a fitted effect of over 30% in size
Method in brief: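 Cell viability counter screen: CellTiter-Glo luminescence (30 min, room temperature) measured in the same wells as the beta-lactamase readout, after 16 hr compound exposure at 37C of ER-beta-bla HEK293T cells in 2% charcoal-stripped FBS medium.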

[16] = target: Androgen receptor (Homo sapiens) (UniProt P10275); test: qHTS assay to identify small molecule antagonists of the androgen receptor (AR) signaling pathway using the MDA cell line in the presence of 0.5 nM R1881 (AID 1259243); further: nearly all actives have a fitted effect of over 50% in size
Method in brief: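 Luminescent reporter readout (ONE-Glo, 30 min, room temperature) after 16 hr co-treatment of MDA-kb2 cells with test compounds and 0.5 nM R1881 final, at 37C without CO2. The MMTV-driven luciferase responds to both AR and GR.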

[17] = target: Estrogen receptor (Homo sapiens) (UniProt P03372); test: qHTS assay to identify small molecule antagonists of the estrogen receptor alpha (ER-alpha) signaling pathway using the BG1 cell line in the presence of 0.1 nM 17-beta-estradiol (AID 1259244); further: nearly all actives have a fitted effect of over 50% in size
Method in brief: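 Luciferase luminescence (ONE-Glo, 30 min at room temperature) was read after 22 hr at 37C exposure to compounds plus 17beta-estradiol at 0.1 nM final. Cells were VM7Luc4E2 with endogenous ER-alpha and an ERE-driven luciferase, pre-cultured 5 days in hormone-depleted medium.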

[18] = qHTS assay to identify small molecule antagonists of the sonic hedgehog signaling (Shh) pathway - cell viability counter screen (AID 1259367); further: nearly all actives have a fitted effect of over 55% in size
Method in brief: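 Fluorescence read-out (CellTiter-Fluor, 1 hr at 37C) taken after 23 hr compound treatment of 3T3 Gli1-Luc cells stimulated with conditioned medium. Cells were seeded at 2,000 per well and pre-incubated 4 hr.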

[19] = qHTS assay to identify small molecule antagonists of the sonic hedgehog signaling (Shh) pathway (AID 1259369; calls by dose curve; further: nearly all actives have a fitted effect of over 45% in size)
Method in brief: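 Antagonist mode: compound added to 3T3 Gli1-Luc cells followed by conditioned-medium stimulation, 24 h at 37 C, 5% CO2. Inhibition taken as loss of Gli1-driven luciferase luminescence.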

[20] = qHTS assay to identify small molecule phospholipidosis (PLD) inducers (AID 1259344; active means well fitted curve in the direction sought with a large enough effect; an effect the other way counts as inactive or inconclusive)
Method in brief: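 Read-out is LipidTOX Red fluorescence (ex 595/em 615) imaged in HepG2 cells after 24 h compound exposure at 37 C, with Hoechst nuclear counterstain (ex 352/em 461) allowing per-cell normalisation.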

Measured: Potency

Chain of Estrogen receptor beta (Homo sapiens) (Q92731 whole entry, looked up): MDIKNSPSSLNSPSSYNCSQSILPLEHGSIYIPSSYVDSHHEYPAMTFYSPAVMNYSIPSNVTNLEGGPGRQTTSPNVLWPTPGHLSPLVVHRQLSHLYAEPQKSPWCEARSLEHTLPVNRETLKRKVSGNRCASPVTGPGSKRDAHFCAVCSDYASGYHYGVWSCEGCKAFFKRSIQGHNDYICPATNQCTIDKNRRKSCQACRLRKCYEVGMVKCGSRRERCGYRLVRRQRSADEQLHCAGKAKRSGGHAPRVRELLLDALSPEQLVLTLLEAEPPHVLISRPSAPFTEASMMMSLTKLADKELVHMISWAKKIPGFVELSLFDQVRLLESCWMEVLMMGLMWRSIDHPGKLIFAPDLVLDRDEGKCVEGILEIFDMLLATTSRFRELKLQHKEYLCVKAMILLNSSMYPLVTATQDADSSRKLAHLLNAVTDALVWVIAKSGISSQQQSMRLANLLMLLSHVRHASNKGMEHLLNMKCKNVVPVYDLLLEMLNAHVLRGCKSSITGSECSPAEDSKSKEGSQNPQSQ
Chain of Estrogen receptor (Homo sapiens) (P03372 whole entry, looked up): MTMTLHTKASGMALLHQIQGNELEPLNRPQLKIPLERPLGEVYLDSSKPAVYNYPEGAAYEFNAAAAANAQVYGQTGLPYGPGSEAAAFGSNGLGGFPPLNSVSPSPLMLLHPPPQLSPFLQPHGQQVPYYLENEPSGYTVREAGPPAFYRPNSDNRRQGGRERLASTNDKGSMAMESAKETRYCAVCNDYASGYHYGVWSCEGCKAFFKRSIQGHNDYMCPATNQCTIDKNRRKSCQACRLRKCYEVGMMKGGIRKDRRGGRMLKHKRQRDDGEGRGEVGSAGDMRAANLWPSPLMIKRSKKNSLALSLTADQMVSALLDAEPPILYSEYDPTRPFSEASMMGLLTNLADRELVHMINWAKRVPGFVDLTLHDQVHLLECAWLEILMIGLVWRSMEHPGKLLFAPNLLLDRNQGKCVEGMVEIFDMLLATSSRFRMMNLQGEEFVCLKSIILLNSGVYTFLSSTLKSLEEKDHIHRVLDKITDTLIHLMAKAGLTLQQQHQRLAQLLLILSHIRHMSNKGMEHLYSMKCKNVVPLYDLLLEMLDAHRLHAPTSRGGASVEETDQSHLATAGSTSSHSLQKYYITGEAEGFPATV
Chain of Androgen receptor (Homo sapiens) (P10275 whole entry, looked up): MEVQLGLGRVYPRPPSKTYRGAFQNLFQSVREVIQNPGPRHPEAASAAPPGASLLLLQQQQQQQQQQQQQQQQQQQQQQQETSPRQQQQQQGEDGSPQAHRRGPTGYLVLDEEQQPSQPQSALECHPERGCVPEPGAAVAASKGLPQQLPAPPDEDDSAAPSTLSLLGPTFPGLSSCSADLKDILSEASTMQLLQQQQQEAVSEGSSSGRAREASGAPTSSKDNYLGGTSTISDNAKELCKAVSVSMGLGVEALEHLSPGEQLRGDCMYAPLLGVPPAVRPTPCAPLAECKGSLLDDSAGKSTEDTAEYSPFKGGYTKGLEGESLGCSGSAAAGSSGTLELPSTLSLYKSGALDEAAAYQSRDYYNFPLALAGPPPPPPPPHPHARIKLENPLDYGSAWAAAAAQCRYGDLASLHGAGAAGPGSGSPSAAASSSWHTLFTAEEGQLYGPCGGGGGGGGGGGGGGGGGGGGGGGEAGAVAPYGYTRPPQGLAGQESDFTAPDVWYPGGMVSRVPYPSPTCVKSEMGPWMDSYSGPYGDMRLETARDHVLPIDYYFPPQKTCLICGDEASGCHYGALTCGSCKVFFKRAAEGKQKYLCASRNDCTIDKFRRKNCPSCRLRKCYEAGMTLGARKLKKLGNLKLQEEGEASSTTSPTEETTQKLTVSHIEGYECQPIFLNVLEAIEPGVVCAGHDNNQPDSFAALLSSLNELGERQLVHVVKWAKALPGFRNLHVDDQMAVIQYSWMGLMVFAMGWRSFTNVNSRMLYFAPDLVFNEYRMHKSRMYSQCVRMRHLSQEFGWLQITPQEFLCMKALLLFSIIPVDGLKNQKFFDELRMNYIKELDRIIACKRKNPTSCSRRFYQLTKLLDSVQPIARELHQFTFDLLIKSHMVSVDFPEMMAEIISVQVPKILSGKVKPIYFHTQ

O=C1c2ccccc2-c2ccccc21
not listed: [16] | [17] | [18] | [19] | [20]
inactive: all other assays above

O=C(O)c1ccc(OCCN2CCCCC2)cc1
not listed: [5] | [20]
inactive: all other assays above

C/C=C(\C)C(=O)OCC/C=C\CC
not listed: [5] | [13] | [15] | [16] | [17] | [20]
inactive: all other assays above

CCN1CN(CC)CN(CC)C1
not listed: [5] | [16] | [18] | [20]
inactive: all other assays above

CCOC(=O)CC(CC(=O)OCC)(OC(C)=O)C(=O)OCC
not listed: [5] | [12] | [13] | [15] | [16] | [17] | [19] | [20]
inactive: all other assays above

Cc1cccc(NC(=S)N(C)C)c1
not listed: [11] | [13] | [16] | [17] | [20]
inactive: all other assays above

CC(C)CCC(=O)CCC(C)C
not listed: [11] | [16] | [17] | [18] | [20]
inactive: all other assays above

CCNC(=O)NCCCOc1cccc(CN2CCCCC2)c1
not listed: [5] | [12] | [13] | [16] | [17] | [18] | [19]
inactive: all other assays above
